Unmarked numbers belong to inactive results. The rule behind the calls is not given here.
Molecular target: Pantothenate synthetase (Mycobacterium tuberculosis (strain ATCC 25618 / H37Rv)) (UniProt P9WIL5)
Test: Recombinant Mtb pantothenate synthetase (PanC) inhibitors, coupled enzyme, confirmatory (AID 375);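 note: 0% = full reaction with vehicle and 100% = no enzyme background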
Conditions: coupled enzyme assay; at 10 µM, stronger effect = higher value

Chain of Pantothenate synthetase (Mycobacterium tuberculosis (strain ATCC 25618 / H37Rv)) (P9WIL5 whole entry, looked up): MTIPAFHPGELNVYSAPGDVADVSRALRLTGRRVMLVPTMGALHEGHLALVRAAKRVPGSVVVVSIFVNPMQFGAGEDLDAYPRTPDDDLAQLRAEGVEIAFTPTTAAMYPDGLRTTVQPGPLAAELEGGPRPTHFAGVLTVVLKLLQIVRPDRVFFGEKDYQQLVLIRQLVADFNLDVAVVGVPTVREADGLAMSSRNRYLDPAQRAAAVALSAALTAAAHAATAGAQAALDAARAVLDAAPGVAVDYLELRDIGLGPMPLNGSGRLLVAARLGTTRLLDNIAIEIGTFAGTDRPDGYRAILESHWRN

| SMILES | inhibition [%] |
| --- | --- |
| CCC(=O)Nc1cc(C(=O)NCC2CCCN2CC)c(OC)cc1N(C)C (centres undefined) | 0 |
| Cc1nc2ccccc2c2oc(C(=O)N3CCC(N4CCCCC4)CC3)cc12 | 0 |
| CCOC(=O)c1cccc(NC(=O)CSc2nnc(-c3ccoc3C)n2CCOC)c1 | 1 |
| COc1ccc(C2C(C(=O)NCCN3CCOCC3)c3ccccc3C(=O)N2C2CCCCC2)cc1 (centres undefined) | 0 |
| C=CCn1c(SCC(=O)C(C)(C)C)nnc1-c1ccccn1 | 3 |
| CCC(C)(C(=O)NC1CCCC1)N(C(=O)c1cnccn1)c1c(C)n(C)n(-c2ccccc2)c1=O (centres undefined) | 0 |
| COc1cccc(-c2cc(C(=O)N3CCCCCC3)no2)c1 | 1 |
| Cn1c(COc2ccc(Cl)cc2)nnc1SCC(=O)NC1CCCCC1 | 0 |
| CCN(CC)c1ccc2cc(NC(=O)CCC(=O)O)c(=O)oc2c1 | 0 |
| O=C(NCCc1cccc(Cl)c1)c1cccnc1 | 12 |
| CC(C)Oc1cc2oc(=O)c3c(c2cc1Cl)CCC3 | 0 |
| O=c1[nH]c2ccc(S(=O)(=O)N3CCN(C4CCCCC4)CC3)cc2[nH]c1=O | 1 |
| C=CCn1c(COc2ccc(CC)cc2)nnc1SC/C(O)=C(\C#N)c1nc2ccccc2[nH]1 | 5 |
| CC(C)c1ccc(NC(=O)CCNS(=O)(=O)c2cccc3nonc23)cc1 | 0 |
| O=C(CN(c1ccc(F)cc1)S(=O)(=O)c1ccc2c(c1)OCCO2)NCC1CCCO1 (centres undefined) | 0 |
| COc1ccc(-c2nn(-c3ccccc3)cc2/C=N/n2cnnc2)cc1OC | 9 |
| CCOC(=O)CN1CC23C=CC(O2)C(C(=O)Nc2ccc(OC)cc2OC)C3C1=O (centres undefined) | 0 |
| CCCCCCC(C)n1[nH]c(=O)c2c(C)cc(=O)[nH]c21 (centres undefined) | 5 |
| COC(=O)c1cccc(S(=O)(=O)N2CCN(c3nc4ccccc4s3)CC2)c1 | 2 |
| CCCN(CCC)CCNC(=O)C(NS(=O)(=O)c1ccc2c(c1)CCC(=O)N2)c1ccccc1 (centres undefined) | 0 |
| COc1ccc(-c2noc(COc3ccc(Cl)c(C)c3)n2)cc1 | 0 |
| O=C(NCCc1ccccn1)c1ccc(COc2ccccc2)o1 | 0 |
| COC(=O)c1ccc2c(=O)n(Cc3ccco3)c(SCC(=O)Nc3ccc(C)c(Cl)c3)nc2c1 | 2 |
| CC1CCN(C(=O)CCNS(=O)(=O)c2ccccc2)CC1 | 3 |
| CCN1CCN(c2ncnc3c2cnn3-c2ccc(C)cc2C)CC1 | 9 |
| Cc1nc2sc(C(c3ccc(Br)cc3)N3CC(C)OC(C)C3)c(O)n2n1 (centres undefined) | 0 |
| CCN1C(=O)/C(=C/N2CCc3ccccc32)SC1=S | 0 |

| SMILES | inhibition [%] |
| --- | --- |
| CCOc1ccc(CCN2C(=O)C3C4C=CC(C4)C3C2=O)cc1OCC (centres undefined) | 3 |
| O=C(CCNS(=O)(=O)c1ccc(Cl)cc1)NCc1ccccn1 | 0 |
| COC(=O)C1CCN(C(=O)CN2C(=O)NC(CCc3ccccc3)C2=O)CC1 (centres undefined) | 0 |
| Cc1ccc(CNc2cc(-c3nn4c(C)nnc4s3)ccc2C)s1 | 4 |
| Cc1cc(C)n2nc[n+](C)c2n1 | 0 |
| COC(=O)Cn1ncc2c(C)n(Cc3ccccc3)c(C)c2c1=O | 2 |
| OC(CCCN1CCC(O)(c2ccc(Cl)cc2)CC1)c1ccc(F)cc1 (centres undefined) | 5 |
| COc1ccccc1OCc1ccc(C(=O)N2CCN(C(=O)c3ccco3)CC2)cc1 | 1 |
| COC(=O)c1ccccc1NC1c2ccccc2C(=O)N1c1cccnc1 (centres undefined) | 0 |
| CCC(C)(C(=O)NC1CCCC1)N(Cc1cccs1)C(C)=O (centres undefined) | 2 |
| COC(=O)c1cc(Br)c(=O)n(-c2nccs2)c1 | 0 |
| Cc1cc(C)cc(NC(=O)CN(C)S(=O)(=O)c2cnc[nH]2)c1 | 11 |
| Cc1oc(-c2ccc(Cl)cc2)cc1-c1nn2c(-c3ccoc3C)nnc2s1 | 3 |
| COc1ccc2cc(C(=O)NCc3ccco3)c(=Nc3ccc(C(=O)O)cc3)oc2c1 | 0 |
| Cc1ccccc1NS(=O)(=O)c1cc(S(C)(=O)=O)ccc1Cl | 0 |
| CC(C)=CCCC(C)NC(=O)NC1CCCCC1 (centres undefined) | 0 |
| Cc1nnc(SCC(=O)NC(C)(C)C)n1CCc1ccccc1 | 0 |
| COCCc1ccc(OCC(O)CNC(C)C)cc1 (centres undefined) | 6 |
| C#CCNc1c(C)c(C)nc2ncnn12 | 4 |
| Cc1cc(NC(=O)CS(=O)(=O)c2cn(Cc3ccccc3Cl)c3ccccc23)no1 | 9 |
| O=C(c1cccs1)N1CCN=C1SCc1ccccc1 | 4 |
| CCOc1ccccc1N1CCN(S(=O)(=O)c2cccc3nsnc23)CC1 | 0 |
| Cc1nc2ccc(CCO)cc2s1 | 0 |
| CC(C)CCNC(=O)Cn1c(NCCC(C)C)nc2c1c(=O)n(C)c(=O)n2C | 0 |
| N#Cc1ccc(-c2csc(NC(=O)C3CC3)n2)cc1 | 0 |
| O=C(COc1ccc(F)cc1Br)N1CCc2ccccc21 | 10 |
| Nc1nc(NC(=O)c2cccs2)nn1-c1ccccc1 | 1 |
